High-throughput results as filed in PubChem BioAssay.
SMARCA2 activ = SMARCA2 (BRM) function activators, primary screen, cell-based, luminescence, high throughput; activation, % at 9.1 µM; AID 652017, 2013; 1% of 370,000 active; MG213 cells, MMTV-luciferase reporter, dexamethasone, overnight; in the data active = activation above about 7.8%
DAX1 inh-1 = DAX1 (NR0B1) inhibitors on StAR promoter, primary screen, cell-based, luminescence, SF-1 (NR5A1), full-length DAX-1; HEK293T StAR-luciferase reporter, SF-1/DAX-1 repression relief; inhibition, % at 6.8 µM; 1.1% of 370,000 active; AID 652010, 2013;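 active = inhibition above the mean over all tested compounds plus 3 SD, cut at about 3.6% in these data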;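 note: higher inhibition means more luminescence from relief of DAX-1 repression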
DAX1 inh-2 = DAX1 (NR0B1) inhibitors, primary screen, cell-based, HEK293, Gal4-DAX1, luciferase luminescence; Nuclear receptor subfamily 0 group B member 1 (Homo sapiens), P51843; HEK293 Gal4-DAX1 luciferase reporter; inhibition, % at 6.75 µM; 0.99% of 340,000 active;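 active = inhibition above the mean over all tested compounds plus 3 SD, cut at about 4.2% in these data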;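 note: inhibition shows as a rise in luminescence from relieved DAX1 repression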
Target sequence (P51843 207-470 limits assumed): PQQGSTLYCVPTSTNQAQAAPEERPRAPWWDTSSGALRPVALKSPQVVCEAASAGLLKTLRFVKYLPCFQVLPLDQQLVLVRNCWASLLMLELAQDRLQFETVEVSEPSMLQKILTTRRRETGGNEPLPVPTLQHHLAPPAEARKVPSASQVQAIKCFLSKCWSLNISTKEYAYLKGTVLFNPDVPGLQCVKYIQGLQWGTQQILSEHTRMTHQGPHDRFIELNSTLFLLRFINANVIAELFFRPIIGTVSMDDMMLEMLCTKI
hcDAF-12 act = H. contortus DAF-12 nuclear receptor activators, primary screen, cell-based, luminescence, HEK293, lit1-tk-luc reporter. HEK293 hcDAF-12 lit1-tk-luc reporter; 0% DMSO, 100% Δ7-dafachronic acid. activation, % at 6.8 µM. 1.4% of 370,000 active;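 active = activation above the mean of all tested compounds plus 3 SD, cut at about 5.5% in these data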
hgDAF-12 ag = H. glycines DAF-12 receptor agonists, primary screen, cell-based, luminescence, HEK293, GAL4 fusion, UAS-luciferase; activation, % at 6.8 µM; Nuclear hormone receptor DAF-12 (Heterodera glycines), GAL4 fusion; AID 687014, 2013; 1.8% of 370,000 active; HEK293 GAL4-hgDAF12 UAS-luciferase reporter, agonist luminescence; normalized to butyrate control;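 active = activation above a cutoff set at the mean of all screened compounds plus 3 SD, cut at about 10% in these data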
ssDAF12 agonist = S. stercoralis DAF-12 nuclear receptor activators, primary screen, cell-based, luminescence, HEK293, GRIP1 co-expression, lit1-tk-luc; Nuclear hormone receptor DAF-12 (Strongyloides stercoralis); HEK293 ssDAF-12/GRIP1 lit1-tk-luc reporter; % of 3 µM dafachronic acid response; activation, % at 6.8 µM; 1% of 370,000 active;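 active = activation above the mean over all tested compounds plus 3 SD, cut at about 0.9% in these data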
Large screens that a line does not name were inactive. This is a sample that favours compounds with a hit; in the whole collection about 4.8% have one here.

S=c1[nH]nc(-c2ccco2)n1-c1ccccc1Cl	DAX1 inh-1 4.3
CC(=O)N1c2ccccc2C(C)=NCC1C(=O)NC1CCCCC1 (stereo not drawn)	none (no result: DAX1 inh-2)
O=C1CCc2cc(S(=O)(=O)N3CCC(C(=O)NCCC4=CCCCC4)CC3)ccc2N1	DAX1 inh-2 6.2
N#C/C(=N\Nc1ccccc1)C(=N)N1CCOCC1	none
CC1(C)OC(=O)C2=C(CC(CCc3ccccc3)OC2c2ccc(F)cc2)O1 (stereo not drawn)	none (no result: DAX1 inh-2)
CC(=O)Nc1ccc(NC(=O)c2cc(-c3ccc(F)cc3C)n[nH]2)cc1	DAX1 inh-1 4.1, hgDAF-12 ag 13 (no result: DAX1 inh-2)
Cn1c(NCc2c(O)ccc3ccccc23)nc2ccccc21	none
O=C1c2cc(O)cc(O)c2C(=O)c2c1cc(O)c([C@@H](CO)CCO)c2O	hcDAF-12 act 6.1
C=CCN=C1NC(CCc2ccccc2)C(C(=O)OC)=C(C)N1C (stereo not drawn)	none (no result: DAX1 inh-2)
Cc1cc2nc(-c3ccccc3O)[nH]c2cc1C	DAX1 inh-1 4.1, hcDAF-12 act 5.8, hgDAF-12 ag 12
C/C(=N\NC(=O)c1cc(C)oc1C)c1ccc2c(c1)OCO2	none
Nc1ccc(CCC(=O)N2CCCC2)cc1	none
COc1ccc(C(=O)c2[nH]c(N)c(C(=O)c3c[nH]c4ccccc34)c2-c2ccc(OC)cc2)cc1	none (no result: DAX1 inh-2)
Cc1onc(-c2ccccc2)c1C(=O)NNC(=O)c1ccccc1O	none
CC(=O)N/C(=C/c1ccccc1)C(=O)NC(Cc1ccccc1)C(=O)O (stereo not drawn)	hgDAF-12 ag 11
S=C(Nc1ccccc1)Nc1ccccc1-n1cccc1	hcDAF-12 act 5.7 (no result: DAX1 inh-2)
COC(=O)[C@]12C[C@H](CC(=O)NCc3cccs3)C(=O)N(Cc3ccccc3)C1=C[C@H](COCc1ccccc1)O[C@@H]2C	hgDAF-12 ag 11.0 (no result: DAX1 inh-2)
CCOC(=O)C1(CC2CC2)CCN(C(=O)c2ocnc2C)CC1	DAX1 inh-2 4.3
Cc1cc(NC(=O)c2ccc(Cl)cc2)no1	hgDAF-12 ag 11
O=C(O)c1ccc(-c2nc(-c3ccc(Cl)cc3)cs2)cc1	hcDAF-12 act 5.8, hgDAF-12 ag 13
COc1ccc(CCC(=O)N2c3ccccc3N=C(c3ccc(C(F)(F)F)cc3)C2C(=O)NC2CCCC2)cc1 (stereo not drawn)	none (no result: DAX1 inh-2)
C[C@@H]1CN([C@@H](C)CO)C(=O)CCCn2nncc2CO[C@@H]1CN(C)C(=O)Nc1ccnc(N2CCOCC2)c1	DAX1 inh-2 6.2
O=C(Nc1nc2ccccc2[nH]1)c1cc(F)cc(F)c1	hcDAF-12 act 5.6
CCOC(=O)CCC(=O)N1CCNC(=O)C1	hcDAF-12 act 5.6
Nc1nc(-c2cccs2)c(CC(=O)O)s1	none
COC(=O)c1ccsc1NS(C)(=O)=O	none (no result: DAX1 inh-2)
Cc1cccnc1NS(=O)(=O)c1ccccc1	SMARCA2 activ 7.9
FCCCOc1ccc(-c2ccnc3ncnn23)cc1	DAX1 inh-2 5.2
COC(=O)[C@H](C(C)C)N(CCc1cn(CC2CCCCC2)nn1)S(=O)(=O)c1ccccc1Br	none (no result: DAX1 inh-2)
O=c1[nH][nH]cc1C=Nc1ccc(Oc2ccccc2)cc1	ssDAF12 agonist 6.9
COC(=O)[C@H](CC(C)C)N1Cc2nnn(Cc3ccccc3)c2-c2ccccc2S1(=O)=O	none (no result: DAX1 inh-2)
COc1ccc(C)cc1S(=O)(=O)N(C)CC(=O)N1CCCC1	DAX1 inh-2 4.8
COc1cc(/C=N/n2c(-c3ccccc3)n[nH]c2=S)ccc1O	none
Cc1ccc(-n2nc3ccc(N)cc3n2)c(C)c1	none
CC1(C)Cc2c(sc3nc(C4CCCCC4)n(N)c(=O)c23)CO1	none
CCC(C)c1ccc(NC(=O)C2CC3CCC2C3)cc1 (stereo not drawn)	DAX1 inh-2 4.7
O=C1NC(=O)C2(CCCc3ccc(N(CCO)CCO)cc32)N1 (stereo not drawn)	none (no result: DAX1 inh-2)
O=[N+]([O-])c1cccc(S(=O)(=O)Nc2cccc(-c3ccc(N4CCCC4)nn3)c2)c1	none
O=C(Nc1sc2c(c1C(=O)O)CCCCC2)c1cccs1	ssDAF12 agonist 1.0
C/C(=N\NC(=O)c1ccccc1F)c1ccc(C#N)cc1	DAX1 inh-2 4.5
Cc1cc(-n2c(C)cc(C(=O)CN3C(=O)NC4(CCCC4)C3=O)c2C)no1	DAX1 inh-2 5.9
CN(CC#CC1=CCCCC1)/C(N)=N/C(=O)OCc1ccccc1	none (no result: DAX1 inh-2)
O=C(Nc1cccc2ccccc12)c1csc([C@@H]2C[C@H](O)[C@@H](CO)O2)n1	none (no result: DAX1 inh-2)
COC(=O)C1=C(C)N(Cc2ccccc2C(F)(F)F)C(=NCc2cc(OC)c(OC)c(OC)c2)NC1c1ccccc1 (stereo not drawn)	none (no result: DAX1 inh-2)
O=C(CCn1nnc(-c2cccs2)n1)NCc1ccco1	none (no result: DAX1 inh-2)
CSc1nsc(SCC(=O)NC2CCCCC2)n1	hcDAF-12 act 5.6
COc1cccc(C(=O)NCCC2=CCCCC2)c1OC	DAX1 inh-2 4.5
COc1cc(Cl)ccc1OCc1cc(C(=O)N(C)CC2CCCCO2)no1 (stereo not drawn)	hgDAF-12 ag 12
Cc1cc(Br)cn2c(Cc3ccccc3C(F)(F)F)c(-c3ccc(F)cc3)nc12	none (no result: DAX1 inh-2)
O=C(Nc1nc2ccc(Cl)cc2s1)c1ccc(Br)o1	none
COc1ccc(-c2cn3nc(C)c(C)nc3n2)cc1OC	none
COC(=O)[C@H](CC(C)C)N(CCCc1cn(Cc2ccc(C)cc2)nn1)S(=O)(=O)c1ccc(F)cc1Br	none (no result: DAX1 inh-2)
CCOc1ccc(-n2c(=O)[nH]c3sc4c(c3c2=O)CCCC4)cc1	DAX1 inh-2 7.8
CN(C)c1ccc(N=Nc2ccc(S(N)(=O)=O)cc2)cc1	hgDAF-12 ag 11
Cc1sc2ncnc(NC(C)C(=O)O)c2c1C (stereo not drawn)	DAX1 inh-2 5.3
